Measured values: the supplement of paper PMC8047044
Values joined by “and” are separate entries in the source; they are usually repeats but may differ in a detail not shown here. Equal entries are not always repeated. Structures can show the parent of a compound that is named as a salt.

What follows are molecules tested on Neuro-2a (assay: neurite formation score, plate-normalized to DMSO control mean 5.04 (score (0-8 scale)); higher = more or longer neurites). Conditions: 1 µM.
Description: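 Neuro-2a mouse neuroblastoma cells in PLL-coated 96-well plates were pre-treated for 1 h in DMEM(+) with each kinase inhibitor at 1 µM, then switched to serum-free DMEM(-) with inhibitor to induce neurite outgrowth and fixed about 2-3 h later. Three blinded observers scored neurite formation from 0 (no neurites) to 8 (long neurites on almost all cells).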

| Compound | neurite formation score |
| --- | --- |
| c1cc(-c2cnn3cc(-c4ccc(N5CCNCC5)cc4)cnc23)c2cccnc2c1 | 4.88 |
| CS(=O)(=O)N1CCN(Cc2cc3nc(-c4cccc5[nH]ncc45)nc(N4CCOCC4)c3s2)CC1 | 4.24 |
| CCNC(=O)Nc1ccc(-c2nc3c(c(N4CCOC[C@@H]4C)n2)CCN(C2COC2)C3)cc1 | 4.24 |
| N#CCNC(=O)c1ccc(-c2ccnc(Nc3ccc(N4CCOCC4)cc3)n2)cc1 | 4.69 |
| Cn1cnc2c(F)c(Nc3ccc(Br)cc3F)c(C(=O)NOCCO)cc21 | 3.24 |
| C#Cc1cccc(Nc2ncnc3cc(OC)c(OCCCCCCC(=O)NO)cc23)c1 | 4.36 |
| Cc1ccc(NC(=O)c2cccc(N(C)C)c2)cc1NC(=O)c1ccc(O)cc1 | 5.63 |
| O=C(NC[C@H](O)CO)c1ccncc1Nc1ccc(I)cc1F | 3.9 |
| O=c1oc2c(O)c(O)cc3c(=O)oc4c(O)c(O)cc1c4c23 [Ellagic acid] | 4.47 |
| COc1cc(N2CCC(N(C)C)CC2)ccc1Nc1ncc(Cl)c(Nc2ccccc2P(C)(C)=O)n1 | 4.57 |
| N#CC[C@H](C1CCCC1)n1cc(-c2ncnc3[nH]ccc23)cn1 | 4.91 |
| Nc1nccc(Oc2ccc(NC(=O)c3c[nH]cc(-c4ccc(F)cc4)c3=O)cc2F)c1Cl | 3.96 |
| CCOC(=O)c1cnc2ccc(-c3cncc(NS(=O)(=O)c4ccccc4)c3)cn12 | -0.457 |
| COc1ccc(CNc2nc(N(CCO)CCO)nc3c2ncn3C(C)C)cc1 | 5.57 |
| CC(C)(O)CC(=O)NCCn1ccc2ncnc(Nc3ccc(Oc4cccc(C(F)(F)F)c4)c(Cl)c3)c21 | 5.14 |
| Nc1ncnc2c1c(-c1cnc3[nH]ccc3c1)nn2C1CCCC1 | 3.21 |
| CCCCCCCCc1ccc(CCC(N)(CO)CO)cc1 [Fingolimod (FTY720)] | 3.63 |
| COc1ccc(-c2nc(N3CCOCC3)c3sc(CN(C)c4ncc(C(=O)NO)cn4)cc3n2)cn1 | 4.36 |
| Cc1c(F)cc(C(=O)NC2CC2)cc1-c1ccc(C(=O)NCC(C)(C)C)cn1 [Losmapimod] | 5.21 |
| Nc1cccc(S(=O)(=O)N2CCCN(S(=O)(=O)c3ccc4c(c3)OCCO4)CC2)c1 | 4.14 |

| Compound | neurite formation score |
| --- | --- |
| COc1cc2nccc(Oc3ccc(NC(=O)C4(C(=O)Nc5ccc(F)cc5)CC4)cc3)c2cc1OC [Cabozantinib malate (XL184)] | 2.29 |
| CC(C)[C@H](CO)Nc1nc(Nc2ccc(C(=O)O)c(Cl)c2)c2ncn(C(C)C)c2n1 [Purvalanol B] | 4.63 |
| Oc1cc(O)cc(/C=C/c2ccc(O)c(O)c2)c1 [Piceatannol] | 4.88 |
| C[C@@H](Oc1cc(-n2cnc3ccc(CN4CCN(C)CC4)cc32)sc1C(N)=O)c1ccccc1C(F)(F)F | 4.29 |
| CCC(=O)Nc1cccc(Oc2nc(Nc3ccc(N4CCN(C)CC4)cc3OC)ncc2Cl)c1 | 5.63 |
| N#C/C(=C\c1ccc(O)c(O)c1)C(=O)NCc1ccccc1 | 4.02 |
| CN(C)CCCn1cc(C2=C(c3c[nH]c4ccccc34)C(=O)NC2=O)c2ccccc21 | 5.24 |
| O=C(c1ccc(Nc2nccc(-c3cc4ccccc4s3)n2)cc1)N1CCC(N2CCCC2)CC1 [IKK-16 (IKK Inhibitor VII)] | 4.54 |
| O=c1c(-c2ccc(O)cc2)coc2cc(O)cc(O)c12 [Genistein] | 4.57 |
| CN(C)Cc1cccc(N=C(c2ccccc2)c2c(O)[nH]c3cc(C(=O)N(C)C)ccc23)c1 | 4.9 |
| O=C(Nc1ccc(-c2ccnc(Nc3ccc(N4CCOCC4)cc3)n2)cc1)C1CCCN1 (stereo not given) | 4.02 |
| Cc1nc(NC(=O)N2CCC[C@H]2C(N)=O)sc1-c1csc(C(C)(C)C)n1 | 4.57 |
| Cc1ccc(F)c(NC(=O)Nc2ccc(-c3cccc4[nH]nc(N)c34)cc2)c1 [Linifanib (ABT-869)] | 3.14 |
| Cn1c(=O)n(-c2ccc(C(C)(C)C#N)cc2)c2c3cc(-c4cnc5ccccc5c4)ccc3ncc21 | 2.9 |
| CCOc1cc(N2CCC(O)CC2)ccc1Nc1ncc2c(n1)N(C)c1ccccc1C(=O)N2C | 4.69 |
| C=CC(=O)N1CCC(Oc2cc3c(Nc4ccc(Cl)c(Cl)c4F)ncnc3cc2OC)CC1 [Poziotinib] | 4.14 |
| CNC(=O)c1cc(Oc2ccc(NC(=O)Nc3ccc(Cl)c(C(F)(F)F)c3)c(F)c2)ccn1 [Regorafenib hydrochloride] | 3.69 |
| Fc1cc(-c2cccc3ncc(-c4cnn(C5CCNCC5)c4)nc23)cc(F)c1CN1CCOCC1 | 4.47 |
| O=C(NOC[C@H](O)CO)c1ccc(F)c(F)c1Nc1ccc(I)cc1F | 4.91 |
| CC(C)(C)c1nc(-c2cccc(NS(=O)(=O)c3c(F)cccc3F)c2F)c(-c2ccnc(N)n2)s1 | 5.02 and 5.29 |
